# Test results as given in PubChem BioAssay (EPA / NIEHS).
# Several values for one entry are separate records, joined by “and”; a condition that tells them apart may be missing. Equal values may be shown once. Inconclusive results are not listed. Where a structure was tested more than once in an assay, its records may differ in their call. Activity calls are given as the source filed them. Rule for the calls, unless noted: active = hit-call score of the fitted dose curve at least 0.9, where 1 is the maximum; inactive = score below 0.9.
# Assays:
# [1] = target: Estrogen receptor (Homo sapiens) (UniProt P03372); assay: CCTE_Deisenroth_AIME_384WELL_LUC_Shift: CCTE's 384-well Estrogen Receptor Transactivation Assay with AIME metabolic competence data shift (ERTA luciferase; difference in metabolism positive and negative), Deisenroth Lab (AID 2284041);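 note: shift is response with S9 minus without S9 so positive means metabolism raised ER signal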
# Outline: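 Chemicals (0.002–200 uM, 10 points) pre-incubated 2 h with alginate-encapsulated induced male Sprague Dawley rat liver S9 or S9-free, then medium applied 24 h to VM7Luc4E2 cells; luciferase. Endpoint is per-concentration difference, S9-positive minus negative.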
# DIO2 (gene 1734) = assay: CCTE_GLTED_hDIO2: CCTE's human Deiodinase 2 (DIO2) Inhibition Assay, Great Lakes Toxicology and Ecology Division (GLTED) Lab (AID 2284050; active = hit-call score of the fitted dose curve at least 0.9, where 1 is the maximum)
# Outline: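 Readout: absorbance from Sandell-Kolthoff detection of free iodide released by human DIO2 during a 3 h incubation with chemical. Cell-free format, n=3; activity fitted relative to DMSO negative control.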
# DIO3 (gene 1735) = assay: CCTE_GLTED_hDIO3: CCTE's human Deiodinase 3 (DIO3) Inhibition Assay, Great Lakes Toxicology and Ecology Division (GLTED) Lab (AID 2284055; active = hit-call score of the fitted dose curve at least 0.9, where 1 is the maximum;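 for AC50: potency is for inhibition seen as loss of released iodide signal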)
# Outline: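 hDIO3 (adenovirus-expressed) + test chemical, 3 h incubation; free iodide quantified by Sandell-Kolthoff reaction, absorbance read-out. DMSO negative control, n=3.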
# [2] = CCTE_Deisenroth_AIME_384WELL_CTox_Inactive: Cytotoxicity Assessment (CTOX) in CCTE's 384-well Estrogen Receptor Transactivation Assay without AIME metabolic competence (metabolism negative), Deisenroth Lab (AID 2284039; active = hit-call score of the fitted dose curve at least 0.9, where 1 is the maximum;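 note: cell viability via live-cell protease substrate cleaved to fluorescent probe; cells exposed 24 h to medium preincubated 2 h with alginate-water beads without S9; loss of fluorescence signal means loss of viability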)
# Outline: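 VM7Luc4E2 cells, metabolism-negative arm: test chemicals (0.002–200 uM, 10 points) pre-incubated 2 h with alginate-water microspheres, then medium transferred to cells for 24 h. Viability read as protease-substrate cleavage to fluorescent probe; loss-of-signal, bidirectional fitting.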
# [3] = CCTE_Shafer_MEA_dev_active_electrodes_number: CCTE's Neural Network Formation Assay for Number of Active Electrodes, Shafer Lab (AID 2284040; active = hit-call score of the fitted dose curve at least 0.9, where 1 is the maximum;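 for AC50: potency for loss of active electrodes versus DMSO so lower counts are hits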)
# Outline: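 Developing rat cortical networks on MEAs, exposed DIV 0–12. Value is the AUC of active-electrode counts (≥5 spikes/min) from days 5, 7, 9, 12, relative to DMSO.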
# [4] = CCTE_Shafer_MEA_dev_burst_rate: CCTE's Neural Network Formation Assay for Burst Rate, Shafer Lab (AID 2284042);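 for AC50: potency for loss of burst rate below DMSO control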
# Outline: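 Primary rat cortical neurons on PEI-coated 48-well MEA plates (laminin added with cells at plating) (16 electrodes/well), exposed from plating to day 12, dosing renewed at DIV 5 and 9. Burst rate averaged over active electrodes, recorded DIV 5, 7, 9, 12, summarized as AUC; loss versus DMSO.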
# [5] = CCTE_Shafer_MEA_dev_bursting_electrodes_number: CCTE's Neural Network Formation Assay for Number of Bursting Electrodes, Shafer Lab (AID 2284043; active = hit-call score of the fitted dose curve at least 0.9, where 1 is the maximum;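 for AC50: potency is for loss of bursting electrodes relative to DMSO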)
# Outline: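 Rat cortical primary neurons, 48-well MEA, 16 electrodes/well; dosing DIV 0–12, re-dosed with full media change DIV 5, 9. Recordings DIV 5/7/9/12, AxIS adaptive spike detector; bursting electrode = ≥1 burst/2 min. AUC across days; loss of signal vs DMSO.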
# [6] = CCTE_Shafer_MEA_dev_per_burst_interspike_interval: CCTE's Neural Network Formation Assay for Burst Interspike Interval, Shafer Lab (AID 2284044);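 note: mean spike spacing inside bursts as AUC over recordings on days 5 7 9 12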;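 for AC50: potency for a decrease of within-burst interspike interval below DMSO level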
# Outline: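 Spontaneous activity of maturing rat cortical networks is recorded on DIV 5, 7, 9 and 12 under chronic compound exposure beginning at plating. Endpoint: burst interspike interval well-mean, collapsed into trapezoidal AUC and fitted in the negative direction relative to DMSO.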
# [7] = CCTE_Shafer_MEA_dev_inter_network_spike_interval_mean: CCTE's Neural Network Formation Assay for Mean Inter-network Spike Interval, Shafer Lab (AID 2284047)
# Outline: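 Primary rat cortical neurons on 16-electrode MEA wells, exposed from plating day 0 through DIV 12, compound renewed at DIV 5 and 9 media changes. Mean interval between network-spike peaks recorded DIV 5, 7, 9, 12; collapsed as trapezoidal AUC, fitted downward versus DMSO.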
# [8] = CCTE_Shafer_MEA_dev_network_spike_number: CCTE's Neural Network Formation Assay for Number of Network Spikes, Shafer Lab (AID 2284048);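 note: synchronized bursts across electrodes counted on days 5 7 9 12 and integrated as AUC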;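 for AC50: fit as a loss of signal meaning fewer network spikes than DMSO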
# Outline: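 Rat cortical primary cultures on 48-well MEA (16 electrodes/well); continuous exposure DIV 0–12, full medium and treatment exchange DIV 5, 9. Readout: network spike count, AxIS adaptive detection, recordings DIV 5/7/9/12 collapsed to AUC; loss-of-signal fit, DMSO baseline.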
# [9] = CCTE_Shafer_MEA_dev_network_spike_peak: CCTE's Neural Network Formation Assay for Mean Number of Electrodes in Network Spike, Shafer Lab (AID 2284049);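 for AC50: fitted for loss of signal meaning fewer electrodes in network spikes than DMSO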
# Outline: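 Network-spike peak electrode count from recordings on days 5, 7, 9 and 12 was combined as trapezoidal area under the curve. Rat cortical cultures were treated continuously from plating, with compound renewed at each feed (DIV 5, 9); fits versus DMSO.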
# [10] = CCTE_Shafer_MEA_dev_spike_duration_mean: CCTE's Neural Network Formation Assay for Mean Spike Duration, Shafer Lab (AID 2284051);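 note: mean network spike duration pooled as area under curve over DIV 5 to 12 recordings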;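 for AC50: potency for a decrease in mean network spike duration versus DMSO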
# Outline: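 Primary rat cortical neurons on 16-electrode MEA wells (PEI-coated, laminin in plating drop), exposed from plating through DIV 12 with compound renewed at DIV 5 and 9. Mean network-spike duration recorded DIV 5, 7, 9, 12; trapezoidal AUC across days, DMSO baseline.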
# [11] = CCTE_Shafer_MEA_dev_network_spike_duration_std: CCTE's Neural Network Formation Assay for Standard Deviation of Network Spike Duration, Shafer Lab (AID 2284052);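 note: area under curve of spike duration SD across recording days 5 to 12; hits are decreases in network spike duration SD versus DMSO vehicle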
# Outline: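 Primary rat cortical neurons on PEI-coated 16-electrode MEA wells, exposed from plating day 0 through day 12 with compound renewed at DIV 5 and 9. Network spike duration SD recorded on days 5, 7, 9, 12, collapsed as trapezoidal AUC; loss-of-signal fit versus DMSO.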
# [12] = CCTE_Shafer_MEA_dev_per_network_spike_spike_percent: CCTE's Neural Network Formation Assay for Percent of Spikes in a Network Spike, Shafer Lab (AID 2284054)
# Outline: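 Read-out: percent of spikes falling in a 0.05 s window at network-spike peak, from spontaneous MEA recordings on days 5, 7, 9 and 12; trapezoidal AUC; loss of signal versus DMSO. Rat cortical cultures, compound present throughout.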
# [13] = CCTE_Shafer_MEA_dev_LDH: CCTE's Lactate Dehydrogenase Assay for Cytotoxicity in the Neural Network Formation Assay, Shafer Lab (AID 2284068; active = hit-call score of the fitted dose curve at least 0.9, where 1 is the maximum;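 note: exposure for twelve days from plating with re-dosing on DIV 5 and 9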)
# Outline: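 Primary rat cortical neurons were plated on PEI/laminin MEA plates and exposed from day 0 for twelve days, with compound renewed at DIV 5 and 9. Cytotoxicity was determined by spectrophotometric LDH assay relative to DMSO.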
# [14] = CCTE_Shafer_MEA_dev_AB: CCTE's Alamar Blue Assay for Cytotoxicity in the Neural Network Formation Assay, Shafer Lab (AID 2284083; active = hit-call score of the fitted dose curve at least 0.9, where 1 is the maximum;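 note: twelve days of exposure from plating with re-dosing on DIV 5 and 9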)
# Outline: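 Primary rat cortical neurons on PEI-coated 48-well MEA plates, 1.5 x 10^5 cells/well in laminin drop; compound exposure from day 0 of plating for twelve days, renewed at medium changes on DIV 5 and 9. Viability read as resazurin reduction by fluorescence, relative to DMSO.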
# [15] = CCTE_Shafer_MEA_acute_LDH: CCTE's Lactate Dehydrogenase Assay for Cytotoxicity in the Neural Acute Assay, Shafer Lab (AID 2284086; active = hit-call score of the fitted dose curve at least 0.9, where 1 is the maximum;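 note: active means LDH release rises above DMSO vehicle level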)
# Outline: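 LDH absorbance at 490 nm in medium taken right after 40-min compound exposure; rat primary cortical neuron networks on MEA plates, days post-plating 13 or 15. Increase over DMSO baseline scored as cytotoxicity.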
# [16] = CCTE_Shafer_MEA_dev_mutual_information_norm: CCTE's Neural Network Formation Assay for Mutual Information Normalization, Shafer Lab (AID 2284091);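 for AC50: mutual information between electrodes summarised as area under curve across four recording days; potency is for a decrease in mutual information relative to DMSO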
# Outline: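 Neurons from rat cortex were seeded at 1.5 x 10^5 cells/well onto PEI-coated MEAs in a laminin drop, then exposed to compound from day 0 for twelve days. Network recordings on four days gave mutual information, summarised by AUC relative to DMSO.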
# [17] = UKN5_HCS_SBAD2_cell_viability: Viability Assessment in the University of Konstanz (UKN) Leist Lab Neurite Outgrowth Assay in human iPSC-derived immature Dorsal Root Ganglia Neurons (UKN5) (AID 2284056)
# Outline: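 iPSC-derived immature peripheral neurons (SBAD2) seeded on Matrigel with CHIR99021, SU5402 and DAPT, dosed 1 h later for 24 h. Viability from Hoechst H-33342 and calcein-AM live staining, high-content imaging; bidirectional fit versus DMSO.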
# [18] = UKN5_HCS_SBAD2_neurite_outgrowth: University of Konstanz (UKN) Leist Lab Neurite Outgrowth Assay in human iPSC-derived immature Dorsal Root Ganglia Neurons (UKN5) (AID 2284070); settings: actives raise or lower the signal
# Outline: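 Cryopreserved SBAD2 peripheral neurons were seeded at 100.000 cells/cm2 in N2-S/KSR medium containing CHIR99021, SU5402 and DAPT, then exposed to compounds for 24 h. Neurite area from calcein-AM high-content imaging was fitted bidirectionally against DMSO.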
# Estrogen receptor (Homo sapiens), sequence (P03372 whole entry, looked up): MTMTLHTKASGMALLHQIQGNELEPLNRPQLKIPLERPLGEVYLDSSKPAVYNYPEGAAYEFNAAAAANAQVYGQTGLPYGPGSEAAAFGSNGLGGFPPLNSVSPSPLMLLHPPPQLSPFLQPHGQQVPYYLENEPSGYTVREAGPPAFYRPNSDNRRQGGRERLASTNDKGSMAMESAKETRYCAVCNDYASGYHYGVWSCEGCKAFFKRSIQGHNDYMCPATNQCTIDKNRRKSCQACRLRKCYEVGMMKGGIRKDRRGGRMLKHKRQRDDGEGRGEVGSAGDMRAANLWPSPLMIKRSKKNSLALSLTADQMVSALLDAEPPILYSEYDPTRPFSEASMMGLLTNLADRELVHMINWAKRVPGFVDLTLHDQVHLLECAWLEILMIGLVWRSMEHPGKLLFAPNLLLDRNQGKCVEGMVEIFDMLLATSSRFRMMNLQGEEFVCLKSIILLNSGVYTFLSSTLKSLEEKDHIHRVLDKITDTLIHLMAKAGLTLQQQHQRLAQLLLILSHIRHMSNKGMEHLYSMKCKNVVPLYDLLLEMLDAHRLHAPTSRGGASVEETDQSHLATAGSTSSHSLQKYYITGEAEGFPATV
structure (smiles),measurement,setting,value
CCOCN(C(=O)CCl)c1c(C)cccc1CC,outcome,[1],inactive
same,AC50,DIO2 (gene 1734),58.9 µM (active)
same,AC50,DIO3 (gene 1735),58.1 µM (active)
CCC(C)(NC(=O)c1cc(Cl)c(C)c(Cl)c1)C(=O)CCl (configuration not stated),AC50,DIO2 (gene 1734),13.2 µM (active)
same,AC50,DIO3 (gene 1735),41.2 µM (active)
CNC(=O)Oc1cccc(N=CN(C)C)c1,outcome,[2],inactive
same,outcome,[1],inactive
CC1(C)C(C=C(Cl)Cl)C1C(=O)OC(C#N)c1ccc(F)c(Oc2ccccc2)c1 (configuration not stated),AC50,[3],10 µM (active) and 26.4 µM (active) and 10.4 µM (active)
same,AC50,[4],1.07 µM (active) and 259 nM (active)
same,outcome,[4],inactive
same,AC50,[5],2.28 µM (active) and 25.9 µM (active) and 9.56 µM (active)
same,AC50,[6],10 µM (active)
same,outcome,[6],inactive
same,outcome,[7],inactive
same,AC50,[8],235 nM (active) and 10.6 µM (active) and 6.32 µM (active)
same,AC50,[9],10 µM (active) and 11.1 µM (active) and 15 µM (active)
same,AC50,[10],5.46 µM (active) and 10.2 µM (active) and 8.39 µM (active)
same,AC50,[11],3.51 µM (active) and 3.76 µM (active)
same,outcome,[11],inactive
same,AC50,[12],1.72 µM (active) and 13.6 µM (active) and 4.24 µM (active)
same,AC50,[13],42.3 µM (active)
same,outcome,[13],inactive
same,AC50,[14],64.4 µM (active)
same,outcome,[14],inactive
same,outcome,[15],inactive
same,AC50,[16],268 nM (active) and 6.41 µM (active) and 2.77 µM (active)
O=C(O)COc1ccc(Cl)cc1Cl,outcome,[2],inactive
same,AC50,[3],50 µM (active)
same,outcome,[4],inactive
same,AC50,[5],30.9 µM (active)
same,outcome,[6],inactive
same,outcome,[7],inactive
same,outcome,[8],inactive
same,AC50,[9],50 µM (active)
same,outcome,[10],inactive
same,outcome,[11],inactive
same,outcome,[12],inactive
same,AC50,[13],15 µM (active)
same,outcome,[14],inactive
same,AC50,[16],12.1 µM (active)
O=S(=O)(O)C(F)(F)C(F)(F)C(F)(F)C(F)(F)C(F)(F)C(F)(F)C(F)(F)C(F)(F)F,AC50,[2],100 µM (active)
same,AC50,[3],50 µM (active)
same,outcome,[3],inactive
same,AC50,[4],3.81 µM (active)
same,outcome,[4],inactive
same,AC50,[5],43.1 µM (active)
same,outcome,[5],inactive
same,outcome,[6],inactive
same,outcome,[7],inactive
same,outcome,[8],inactive
same,AC50,[9],50 µM (active)
same,outcome,[9],inactive
same,AC50,DIO2 (gene 1734),95 µM (active) [middle of 4 runs]
same,AC50,[10],50 µM (active)
same,outcome,[10],inactive
same,outcome,[11],inactive
same,outcome,[12],inactive
same,outcome,DIO3 (gene 1735),inactive
same,AC50,[17],770 µM (active)
same,AC50,[13],16.4 µM (active)
same,outcome,[13],inactive
same,AC50,[18],752 µM (active)
same,AC50,[14],50 µM (active)
same,AC50,[16],25 µM (active)
same,outcome,[16],inactive
CNC(=O)/C=C(\C)OP(=O)(OC)OC,outcome,[1],inactive
same,outcome,[15],inactive
